Molecules are shown by their SMILES. Values joined by “and” are separate entries in the source; they are usually repeats but may differ in a detail not shown here. Equal values may be shown once. Values without a mark were called inactive. The call rests on the fitted dose curve; in most records, active means well fitted activation curve with a large enough effect; inconclusive means small, poorly fitted or top-dose-only effect; inactive means no such curve, though single readings can be large or run the other way.

Chain of Cytochrome P450 3A4 (Homo sapiens) (P08684 whole entry, looked up): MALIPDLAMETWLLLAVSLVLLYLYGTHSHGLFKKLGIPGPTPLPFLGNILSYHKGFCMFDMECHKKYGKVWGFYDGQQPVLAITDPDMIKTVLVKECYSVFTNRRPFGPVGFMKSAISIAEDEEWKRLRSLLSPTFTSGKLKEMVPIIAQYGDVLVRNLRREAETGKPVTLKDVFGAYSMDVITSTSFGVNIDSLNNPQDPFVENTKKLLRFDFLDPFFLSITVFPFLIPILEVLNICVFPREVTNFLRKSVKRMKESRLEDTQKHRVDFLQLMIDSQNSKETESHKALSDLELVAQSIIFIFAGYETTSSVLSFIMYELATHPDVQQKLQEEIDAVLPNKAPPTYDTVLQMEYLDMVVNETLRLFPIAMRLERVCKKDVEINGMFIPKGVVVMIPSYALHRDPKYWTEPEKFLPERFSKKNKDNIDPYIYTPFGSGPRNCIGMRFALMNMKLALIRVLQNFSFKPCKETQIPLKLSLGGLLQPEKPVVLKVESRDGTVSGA

The experiment has as its target Cytochrome P450 3A4 (Homo sapiens) (UniProt P08684). The experiment in a line: qHTS Assay for Activators of Cytochrome P450 3A4 (AID 885). Further: nearly all actives have a fitted effect of over 65% in size. To be noted: recombinant CYP3A4, Luciferin-PPXE luminescence, 60 min; series mostly up to 57.1 µM; activity change, positive = activation: at the top concentration. An outline of the steps: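 Signal was normalized against complete inhibition by 57 uM ketoconazole. The reaction used 20nM CYP3A4 with 25uM Luciferin-PPXE, 10-min compound preincubation and a 60-min NADPH-supported step at RT.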
For orientation: In qHTS, concentration-response curves come from the screen itself.
As for `CCC1=C(OC(=O)N(CC)CC)N2C(=O)OC(=NCC(=O)OC)[C@]2(C)[C@H]2C1=CC[C@H]1C(=O)N(CC)C(=O)[C@H]12`, the “activity change, positive = activation” value is -79.2%.
The same measure for `CCC1=C2CC[C@H]3C(=O)N(c4ccccc4)C(=O)[C@H]3[C@H]2[C@@]2(C)C(=NCC(=O)OC)OC(=O)N2C1=O`: -77.2%.
The same measure for `C/C(CCN1CCCCc2nc(C)c(C)cc21)=N\O[C@@H](C)c1cn([C@H](CO)Cc2ccccc2)nn1`: -72.3% [at 11.4 µM] and -80.4% [at 11.4 µM]; for `CCC1=C(OC(=O)N(CC)CC)N2C(=O)OC(=NCC(=O)OC)[C@]2(Cc2ccccc2)[C@H]2C1=CC[C@H]1C(=O)NC(=O)[C@H]12`: -87.1%.
As to `COc1ccc(O[C@H]2C=C[C@@H](c3ccccc3)O[C@@H]2CO/N=C\[C@@H](C)[C@H](OCc2ccccc2)C(C)C)cc1`, the activity change, positive = activation is -73.9% [at 11.4 µM].
As for `CCC1=C(OC(=O)N(CC)CC)N2C(=O)OC(=NCC3CC3)[C@]2(C)[C@H]2C1=CC[C@H]1C(=O)N(CC(=O)OC)C(=O)[C@H]12`, the figure is -87.2%; as for `O=C1[C@H]2[C@H]3[C@H](O)[C@H](O)C/C(=N/OC[C@@H](O)COCc4ccco4)[C@H]3CC[C@@H]2C(=O)N1Cc1ccc2c(c1)OCO2`, -88.1% [at 11.4 µM].
As for `CCC1=C(OC(=O)N(CC)CC)N2C(=O)OC(=NCCc3c[nH]c4ccccc34)[C@]2(Cc2ccccc2)[C@H]2C1=CC[C@H]1C(=O)N(c3ccccc3)C(=O)[C@H]12`, the figure is -106%; as for `N#Cc1ccc(C23CC4(C2)[C@H](CN(Cc2cccnc2)[C@@H]4c2ccccc2)C3c2ccccc2)cc1` (some centres undefined), -115%; as for `CCc1cc(C(C)=O)c(O)cc1OCCCCCC(C)(C)c1nn[nH]n1`, -74.4%.
As for `CCC1=C2CC[C@H]3C(=O)N(CC)C(=O)[C@H]3[C@H]2[C@@]2(Cc3ccccc3)C(=NCc3ccccc3)OC(=O)N2C1=O`, the figure is -108%; as for `Cn1c(N)c(C(=O)COC(=O)c2cc(-c3ccco3)nc3ccccc23)c(=O)n(Cc2ccccc2)c1=O`, -71.7%; as for `Cc1ccc(S(=O)(=O)N[C@H]2COC(=O)CC=C[C@@H](C)[C@H]3C=C[C@H](O)[C@@H](COC(=O)CC=C[C@H]2C)O3)cc1`, -86.3% [at 11.4 µM].
For the molecule `C/C(CCN1CCCCc2nc(C)c(C)cc21)=N\O[C@@H](C)c1cc(-c2c(C)cc(C)cc2C)no1`, the activity change, positive = activation was -65.9% [at 11.4 µM].

The record behind these values is PubChem BioAssay (NCATS).
